Broadly, the AC50 is the concentration giving half of the maximal activity seen.

Structures are written as SMILES. Records with an inconclusive call do not appear. Active and inactive are the calls of the source. Rule for the calls, unless noted: active = hit-call score of the fitted dose curve at least 0.9, where 1 is the maximum; inactive = score below 0.9.

Read-out in experiment [1]: Macrophage colony-stimulating factor (MCSF), CSF1 (gene 1435)
Description: BSK_LPS_MCSF: BioMAP Diversity Plus: LPS Assay for Macrophage colony-stimulating factor (MCSF) Biomarker Activity (AID 2283083). The note with it: primary human HUVEC with PBMC; actives raise or lower the signal. The procedure, abridged: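 Bidirectional fitting against DMSO was applied to M-CSF levels read by ELISA at 24 h post-dose. The system pairs human umbilical vein endothelium with peripheral blood mononuclear cells; parallel SRB staining tracked cytotoxicity.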

Read-out in experiment [2]: Tissue Factor, F3 (gene 2152)
The experiment can be described thus: BSK_LPS_TissueFactor: BioMAP Diversity Plus: LPS Assay for Tissue Factor Biomarker Activity (AID 2283084). As to conditions: primary human HUVEC with PBMC; actives raise or lower the signal. The procedure, abridged: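 Compound was added to an endothelial cell/PBMC co-culture, and after 24 h tissue factor (CD142) was read by ELISA. Gain or loss of signal was fitted against a DMSO baseline, and parallel SRB staining (560 nm) tracked overt cytotoxicity.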

Read-out in experiment [3]: Tumor necrosis factor (Homo sapiens) (UniProt P01375)
The experiment can be described thus: BSK_LPS_TNFa: BioMAP Diversity Plus: LPS Assay for Tumour Necrosis Factor alpha (TNFa) Biomarker Activity (AID 2283085). The note with it: primary human HUVEC with PBMC; actives raise or lower the signal. A digest of the protocol:
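Human umbilical vein endothelial cells co-cultured with PBMC and stimulated with LPS. TNFa was measured by ELISA 24 h after chemical dosing, fitted bidirectionally relative to DMSO.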

Read-out in experiment [4]: Vascular cell adhesion molecule 1 (VCAM1), VCAM1 (gene 7412)
The experiment can be described thus: BSK_LPS_VCAM1: BioMAP Diversity Plus: LPS Assay for Vascular cell adhesion molecule 1 (VCAM1) Biomarker Activity (AID 2283086). The note with it: primary human HUVEC with PBMC; actives raise or lower the signal. The procedure, abridged:
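Human umbilical vein endothelial cells co-cultured with PBMC and stimulated with LPS; VCAM-1 measured by ELISA 24 h after dosing. Bidirectional curve fitting against DMSO baseline; cytotoxicity tracked in parallel by SRB total-protein staining.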

Read-out in the next experiment: CD40, CD40 (gene 958)
Description: BSK_SAg_CD40: BioMAP Diversity Plus: SAg Assay for CD40 Biomarker Activity (AID 2283088). As to conditions: primary human HUVEC with PBMC; actives raise or lower the signal. A digest of the protocol: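 CD40 is measured by fluorescence ELISA in an endothelial/PBMC primary human co-culture at 24 h post-dose. Fitting is bidirectional, DMSO baseline. Parallel SRB staining (560 nm) flags cytotoxicity.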

Read-out in another experiment: CD69, CD69 (gene 969)
The experiment can be described thus: BSK_SAg_CD69: BioMAP Diversity Plus: SAg Assay for CD69 Biomarker Activity (AID 2283089).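 For AC50: cell surface CD69 protein quantified by ELISA with fluorescence detection.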 The note with it: primary human HUVEC with PBMC; actives raise or lower the signal. The procedure, abridged:
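Values derive from bidirectional fitting relative to DMSO vehicle. Cells: umbilical vein endothelium plus peripheral blood mononuclear cells, treated 24 h before fluorescent ELISA for CD69.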

Read-out in experiment [5]: Monocyte Chemoattractant Protein-1 (MCP1), CCL2 (gene 6347)
The experiment can be described thus: BSK_SAg_MCP1: BioMAP Diversity Plus: SAg Assay for Monocyte Chemoattractant Protein-1 (MCP1) Biomarker Activity (AID 2283090). As to conditions: primary human HUVEC with PBMC; actives raise or lower the signal. The procedure, abridged:
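MCP-1 levels in the endothelial–PBMC SAg co-culture were quantified by ELISA at 24 h post-dosing; both increases and decreases versus DMSO scored. Cytotoxicity monitored by SRB total protein in parallel cultures.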

Read-out in experiment [6]: E-selectin (Homo sapiens) (UniProt P16581)
The experiment can be described thus: BSK_SAg_Eselectin: BioMAP Diversity Plus: SAg Assay for Eselectin Biomarker Activity (AID 2283091). The note with it: primary human HUVEC with PBMC; actives raise or lower the signal. The procedure, abridged: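 Cell-surface E-selectin is read by ELISA at 24 h in the SAg co-culture of HUVEC and PBMC. Curves are fitted in both directions relative to DMSO. Parallel SRB total-protein staining tracks overt toxicity.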

A short description of experiment [7]: BSK_SAg_PBMCCytotoxicity: PBMC Cytotoxicity Assessment in the BioMAP Diversity Plus: SAg Assay (AID 2283093).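 For AC50: PBMC superantigen activated with SEB plus TSST-1 one hour after compound addition.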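 Note: PBMC viability measured as Alamar Blue reduction fluorescence at 546/580 nm; fitted both ways against DMSO so a hit may be loss or gain of signal.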 The note with it: primary human HUVEC with PBMC. The procedure, abridged: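 Human umbilical vein endothelial cells co-cultured with PBMC; PBMC (75,000/well) pre-treated with compound 1 h, then activated with SEB and TSST-1 (20 ng/mL final each) for 90 h. Alamar Blue added 6 h, fluorescence 546/580 nm; bidirectional fit versus DMSO.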

Read-out in experiment [8]: Interleukin-8 (IL8), CXCL8 (gene 3576)
Description: BSK_SAg_IL8: BioMAP Diversity Plus: SAg Assay for Interleukin-8 (IL8) Biomarker Activity (AID 2283094). The note with it: primary human HUVEC with PBMC; actives raise or lower the signal. The procedure, abridged:
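Human umbilical vein endothelial cells co-cultured with PBMC, stimulated with superantigen; IL-8 measured by ELISA 24 h after chemical dosing. Bidirectional fitting versus DMSO; SRB staining in parallel cultures tracks cytotoxicity.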

The nature of experiment [9]: BSK_SAg_Proliferation: Cell Proliferation Assessment in the BioMAP Diversity Plus: SAg Assay (AID 2283095). The note with it: primary human HUVEC with PBMC. A digest of the protocol: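 Human umbilical vein endothelial cells co-cultured with PBMC; sulforhodamine B total-protein staining (0.1% SRB after 10% TCA fixation, absorbance 560 nm) at 96 h in sub-confluent culture. Fitted bidirectionally against DMSO.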

The nature of experiment [10]: BSK_SAg_SRB: Viability Assessment in the BioMAP Diversity Plus: SAg Assay (AID 2283096).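 Note: cells read one day after compound addition; hits may be either gain or loss of signal compared with DMSO.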 The note with it: primary human HUVEC with PBMC. A digest of the protocol: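 Endothelial/PBMC primary human co-culture; compound 24 h; fix 10% TCA, stain 0.1% SRB, A560; protein content as cytotoxicity proxy; bidirectional curve fit, DMSO = baseline.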
Experiment [11] has as its target human CYP2B6, CYP2B6 (gene 1555) (UniProt P20813). The experiment can be described thus: NVS_ADME_hCYP2B6: NovaScreen (NVS) CYP450-related Enzyme Activity (ADME) Assay for human CYP2B6 (AID 2283101; active = hit-call score of the fitted dose curve at least 0.9, where 1 is the maximum). A digest of the protocol:
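Compounds were first screened in duplicate at 10 uM against recombinant enzyme, with the fluorescent product measured after 1 hour. Active compounds were retested over a concentration series. Loss of fluorescence versus acetonitrile control was scored as reduced enzyme activity.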

Experiment [12] deals with human CYP1A2, CYP1A2 (gene 1544) (UniProt P05177). The experiment can be described thus: NVS_ADME_hCYP1A2: NovaScreen (NVS) CYP450-related Enzyme Activity (ADME) Assay for human CYP1A2 (AID 2283102; active = hit-call score of the fitted dose curve at least 0.9, where 1 is the maximum;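 for AC50: fluorescence from turnover of a fluorogenic substrate by recombinant insect-cell CYP1A2; potency for inhibition since loss of fluorescence marks reduced CYP1A2 activity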). A digest of the protocol: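 Enzyme activity of insect-cell-expressed human CYP1A2 measured by fluorescence 0.5 h after compound addition, relative to acetonitrile. Compounds first tested in duplicate at 10 uM, actives followed up in concentration series.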

The target in experiment [13] is human CYP2D6, CYP2D6 (gene 1565) (UniProt P10635). The experiment can be described thus: NVS_ADME_hCYP2D6: NovaScreen (NVS) CYP450-related Enzyme Activity (ADME) Assay for human CYP2D6 (AID 2283107; active = hit-call score of the fitted dose curve at least 0.9, where 1 is the maximum). A digest of the protocol:
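Fluorescence readout of recombinant CYP2D6 (insect-cell derived) activity after 1 h incubation with test chemical. Acetonitrile served as baseline, loss-of-signal direction. Single-concentration duplicate screening at 10 uM preceded concentration-response retesting.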

Read-out in experiment [14]: Monokine induced gamma interferon (MIG), CXCL9 (gene 4283)
The experiment can be described thus: BSK_SAg_MIG: BioMAP Diversity Plus: SAg Assay for Monokine induced gamma interferon (MIG) Biomarker Activity (AID 2283092). The note with it: primary human HUVEC with PBMC; actives raise or lower the signal. The procedure, abridged:
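Values reflect bidirectional fitting of ELISA-measured MIG against DMSO vehicle, taken 24 h after dosing of a co-culture of human umbilical vein endothelial cells and peripheral blood mononuclear cells.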

Experiment [15] addresses human CYP19A1, CYP19A1 (gene 1588) (UniProt P11511). Description: NVS_ADME_hCYP19A1: NovaScreen (NVS) CYP450-related Enzyme Activity (ADME) Assay for human CYP19A1 (AID 2283098; active = hit-call score of the fitted dose curve at least 0.9, where 1 is the maximum;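 note: potency for inhibitors seen as loss of fluorescent enzyme signal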). The procedure, abridged: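 Cell-free enzyme assay with recombinant protein and a specific fluorogenic substrate, read by fluorescence intensity 0.5 h after dosing. Primary screen ran in duplicate at 10 uM; actives were retested in concentration series. Loss of signal versus acetonitrile baseline.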

In experiment [16] the target is human CYP1A1, CYP1A1 (gene 1543) (UniProt P04798). The experiment can be described thus: NVS_ADME_hCYP1A1: NovaScreen (NVS) CYP450-related Enzyme Activity (ADME) Assay for human CYP1A1 (AID 2283100; active = hit-call score of the fitted dose curve at least 0.9, where 1 is the maximum). The procedure, abridged: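 Chemicals were first tested in duplicate at 10 uM, and those passing a 30% inhibition threshold were rerun as concentration series topping at 20 uM. Fluorescence read-out of recombinant enzyme turnover after 1 h, relative to acetonitrile.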
Chain of human CYP1A1, CYP1A1 (gene 1543) (P04798 whole entry, looked up): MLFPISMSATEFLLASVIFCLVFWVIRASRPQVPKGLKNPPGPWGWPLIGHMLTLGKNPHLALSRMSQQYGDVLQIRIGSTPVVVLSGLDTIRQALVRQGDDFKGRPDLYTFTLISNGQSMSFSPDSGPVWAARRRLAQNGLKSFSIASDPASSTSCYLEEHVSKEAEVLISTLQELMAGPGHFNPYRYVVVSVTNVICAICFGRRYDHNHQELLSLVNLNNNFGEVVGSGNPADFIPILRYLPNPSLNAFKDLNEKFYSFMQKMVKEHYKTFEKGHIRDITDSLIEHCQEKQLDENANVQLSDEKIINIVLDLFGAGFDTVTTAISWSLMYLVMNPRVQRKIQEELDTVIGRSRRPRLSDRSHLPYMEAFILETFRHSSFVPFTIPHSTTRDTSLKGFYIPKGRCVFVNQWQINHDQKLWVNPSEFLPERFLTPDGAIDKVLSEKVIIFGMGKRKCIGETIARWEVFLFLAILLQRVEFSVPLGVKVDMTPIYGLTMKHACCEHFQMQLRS

Chain of Tumor necrosis factor (Homo sapiens) (P01375 whole entry, looked up): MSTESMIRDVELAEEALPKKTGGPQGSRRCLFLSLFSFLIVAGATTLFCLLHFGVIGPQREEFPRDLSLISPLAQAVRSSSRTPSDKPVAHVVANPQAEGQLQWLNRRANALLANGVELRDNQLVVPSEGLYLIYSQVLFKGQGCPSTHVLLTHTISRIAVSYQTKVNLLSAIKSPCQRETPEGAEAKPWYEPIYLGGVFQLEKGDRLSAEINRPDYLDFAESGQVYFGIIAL
Chain of human CYP2D6, CYP2D6 (gene 1565) (P10635 whole entry, looked up): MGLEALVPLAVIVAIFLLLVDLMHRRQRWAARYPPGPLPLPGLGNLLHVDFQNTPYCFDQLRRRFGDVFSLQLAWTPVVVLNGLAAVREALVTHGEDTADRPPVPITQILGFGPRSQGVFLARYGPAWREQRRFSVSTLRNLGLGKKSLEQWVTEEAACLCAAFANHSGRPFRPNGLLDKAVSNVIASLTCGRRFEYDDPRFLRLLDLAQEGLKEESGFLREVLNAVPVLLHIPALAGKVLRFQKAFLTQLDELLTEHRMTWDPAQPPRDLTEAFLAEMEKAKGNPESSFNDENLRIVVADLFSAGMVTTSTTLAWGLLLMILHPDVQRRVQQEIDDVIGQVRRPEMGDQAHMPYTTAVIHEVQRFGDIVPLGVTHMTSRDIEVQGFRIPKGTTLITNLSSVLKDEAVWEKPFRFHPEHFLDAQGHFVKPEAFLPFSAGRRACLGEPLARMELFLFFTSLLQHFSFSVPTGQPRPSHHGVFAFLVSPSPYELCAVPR
Chain of E-selectin (Homo sapiens) (P16581 whole entry, looked up): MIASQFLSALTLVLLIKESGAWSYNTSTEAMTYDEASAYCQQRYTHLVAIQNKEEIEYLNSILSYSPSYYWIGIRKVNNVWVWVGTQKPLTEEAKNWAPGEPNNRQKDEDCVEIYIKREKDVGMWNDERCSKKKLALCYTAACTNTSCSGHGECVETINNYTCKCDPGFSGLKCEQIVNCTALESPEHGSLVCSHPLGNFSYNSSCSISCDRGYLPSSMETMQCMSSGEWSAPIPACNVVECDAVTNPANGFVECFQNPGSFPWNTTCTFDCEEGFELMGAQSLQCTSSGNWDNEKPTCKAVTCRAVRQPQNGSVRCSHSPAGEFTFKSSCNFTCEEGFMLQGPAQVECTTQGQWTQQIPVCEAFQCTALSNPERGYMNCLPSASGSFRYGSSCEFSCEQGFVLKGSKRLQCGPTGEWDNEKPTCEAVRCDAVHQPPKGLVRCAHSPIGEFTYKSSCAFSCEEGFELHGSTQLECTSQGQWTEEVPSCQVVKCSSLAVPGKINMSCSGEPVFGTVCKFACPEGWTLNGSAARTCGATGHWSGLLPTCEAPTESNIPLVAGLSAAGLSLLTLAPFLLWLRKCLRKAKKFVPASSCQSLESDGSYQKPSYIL
Chain of human CYP1A2, CYP1A2 (gene 1544) (P05177 whole entry, looked up): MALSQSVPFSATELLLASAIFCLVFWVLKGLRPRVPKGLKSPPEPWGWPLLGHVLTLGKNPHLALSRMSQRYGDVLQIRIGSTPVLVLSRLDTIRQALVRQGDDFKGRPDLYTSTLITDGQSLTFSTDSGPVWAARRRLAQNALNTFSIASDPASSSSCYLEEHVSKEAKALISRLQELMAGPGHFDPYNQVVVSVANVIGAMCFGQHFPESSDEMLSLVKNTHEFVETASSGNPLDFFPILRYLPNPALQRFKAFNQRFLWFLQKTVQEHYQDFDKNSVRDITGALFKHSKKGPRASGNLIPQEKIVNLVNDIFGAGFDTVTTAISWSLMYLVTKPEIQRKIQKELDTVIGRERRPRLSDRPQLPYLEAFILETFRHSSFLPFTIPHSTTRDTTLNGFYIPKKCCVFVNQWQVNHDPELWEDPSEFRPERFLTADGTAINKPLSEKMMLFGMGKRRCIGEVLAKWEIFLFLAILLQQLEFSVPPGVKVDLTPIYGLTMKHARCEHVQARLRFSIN
Chain of human CYP2B6, CYP2B6 (gene 1555) (P20813 whole entry, looked up): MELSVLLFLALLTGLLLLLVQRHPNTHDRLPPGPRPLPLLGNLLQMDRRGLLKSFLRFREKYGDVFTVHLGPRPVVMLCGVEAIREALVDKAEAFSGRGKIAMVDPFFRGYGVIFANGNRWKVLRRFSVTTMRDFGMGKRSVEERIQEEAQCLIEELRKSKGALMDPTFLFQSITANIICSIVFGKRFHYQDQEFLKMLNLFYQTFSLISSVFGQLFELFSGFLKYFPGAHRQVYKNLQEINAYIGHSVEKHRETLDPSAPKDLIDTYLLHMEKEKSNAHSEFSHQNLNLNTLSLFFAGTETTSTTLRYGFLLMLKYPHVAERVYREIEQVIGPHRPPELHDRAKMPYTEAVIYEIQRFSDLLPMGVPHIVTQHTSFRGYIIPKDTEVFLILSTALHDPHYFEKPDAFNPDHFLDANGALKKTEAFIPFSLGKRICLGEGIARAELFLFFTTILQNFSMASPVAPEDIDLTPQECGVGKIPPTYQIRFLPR
Chain of human CYP19A1, CYP19A1 (gene 1588) (P11511 whole entry, looked up): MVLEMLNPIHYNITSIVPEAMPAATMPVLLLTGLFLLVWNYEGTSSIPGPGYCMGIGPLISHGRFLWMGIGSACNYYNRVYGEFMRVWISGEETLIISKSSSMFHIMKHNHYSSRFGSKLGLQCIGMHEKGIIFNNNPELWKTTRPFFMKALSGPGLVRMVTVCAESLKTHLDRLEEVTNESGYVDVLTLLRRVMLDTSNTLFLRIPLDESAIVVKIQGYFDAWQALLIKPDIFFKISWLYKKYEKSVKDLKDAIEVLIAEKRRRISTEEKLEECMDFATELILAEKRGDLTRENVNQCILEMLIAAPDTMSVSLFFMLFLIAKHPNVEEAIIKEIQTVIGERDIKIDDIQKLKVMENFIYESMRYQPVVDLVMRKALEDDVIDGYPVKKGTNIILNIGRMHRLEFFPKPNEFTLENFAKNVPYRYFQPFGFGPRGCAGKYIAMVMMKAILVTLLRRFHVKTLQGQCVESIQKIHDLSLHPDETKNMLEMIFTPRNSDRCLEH

`Nc1ccc(Nc2ccccc2)cc1`: the AC50 in experiment [1] is 8.31 µM (active); in experiment [3] it was 20 µM (active); in [4], 7.32 µM (active); with CD40, CD40 (gene 958), 3.97 µM (active); in the experiment with CD69, CD69 (gene 969), 3.97 µM (active); in experiment [5], 9.88 µM (active). In addition, the half-maximal activity concentration (AC50) in experiment [6] was 2.72 µM (active); in experiment [7], 5.36 µM (active); in experiment [8], 8.78 µM (active); in experiment [9] it was 14 µM (active); in [11], 4.35 µM (active); in experiment [12] it was 15.1 µM (active). In [13], the concentration at half-maximal activity (AC50) is 13.8 µM (active). Further, the outcome in experiment [2] and in experiment [10] was inactive.

For the compound `O=c1[nH]c2ccc(S(=O)CCN3CCC(Cc4ccc(F)cc4)CC3)cc2o1` (centres undefined), the outcome is “inactive” in experiment [1]; “inactive” in [2]; “inactive” in experiment [3]; “inactive” in [4]; “inactive” in the experiment with CD40, CD40 (gene 958); “inactive” with CD69, CD69 (gene 969). Also, the outcome in [5], in experiment [6], in experiment [7], in experiment [8], in [9] and in experiment [10] was inactive. The AC50 in experiment [13] is 1.3 µM (active).

Consider `O=C(O)CC(O)C(=O)O` (centres undefined), for which the outcome in [1] was “inactive”; in [2], “inactive”; in experiment [3], “inactive”; in [4] it was “inactive”; in the experiment with CD40, CD40 (gene 958) it was “inactive”; in the experiment with CD69, CD69 (gene 969), “inactive”. The outcome in experiment [5], in experiment [6], in experiment [7], in experiment [8], in experiment [9] and in [10] was inactive.

For the compound `CCCCCCc1ccc(O)cc1O`, the result in experiment [2] and in experiment [12] was inactive. The AC50 in [3] is 32.6 µM (active); in [4] it was 32 µM (active); in the experiment with CD40, CD40 (gene 958) it was 30.6 µM (active); in experiment [5] it was 27.6 µM (active); in experiment [6], 33.6 µM (active); in [14] it was 36.8 µM (active). Moreover, the concentration at half-maximal activity (AC50) in experiment [7] was 33.1 µM (active); in experiment [8], 24.4 µM (active); in experiment [9], 31 µM (active); in experiment [15], 4.09 µM (active); in [11], 4.64 µM (active); in experiment [13], 8.17 µM (active).

In the case of `O=C(CCCCCCCCc1cccnc1)N1CCC(C=C(c2ccccc2)c2ccccc2)CC1`, the half-maximal activity concentration (AC50) was 11.4 µM (active) in [1]; 14.6 µM (active) in experiment [2]; 15 µM (active) in experiment [4]; 8.35 µM (active) in the experiment with CD40, CD40 (gene 958); 8.49 µM (active) with CD69, CD69 (gene 969); 7.42 µM (active) in experiment [5]. Besides, the AC50 in experiment [6] is 7.71 µM (active); in [7], 10.3 µM (active); in experiment [8], 6.46 µM (active); in experiment [9], 6.21 µM (active); in experiment [10], 12.7 µM (active).

Regarding `CC(C)=CCCC(C)CCO` (centres undefined), the outcome is “inactive” in [1]; “inactive” in [2]; “inactive” in experiment [3]; “inactive” in experiment [4]; “inactive” with CD40, CD40 (gene 958); “inactive” with CD69, CD69 (gene 969). Also, the outcome in [5], in experiment [6], in experiment [14], in [7], in experiment [8] and in experiment [9] was inactive. Moreover, the outcome in experiment [10] and in experiment [16] was inactive.

For the origin of these results see PubChem BioAssay (EPA / NIEHS).
